Assay results as given in PubChem BioAssay (Tox21).
Results filed as inconclusive are left out. Some compounds were tested as several samples or in several runs, with calls that do not always agree. Activity calls are given as the source filed them. Unless noted, calls follow the shape of the full dose curve.

How the values were obtained:
[1] = Nuclear factor erythroid 2-related factor 2/antioxidant responsive element (Nrf2/ARE) small molecule agonists: luciferase reporter gene qHTS assay in human keratinocytes (AID 1919969); also: nearly all actives have a fitted effect of over 35% in size; also: potency is read from the fitted curve at half-maximal effect
[2] = biological target: Gonadotropin-releasing hormone receptor (Homo sapiens) (UniProt P30968); assay: Human gonadotropin-releasing hormone receptor (GnRHR) small molecule agonists, calcium flux assay in GnRHR-HEK293 cells (AID 1920063); also: nearly all actives have a fitted effect of over 35% in size; also: potency is read from the fitted curve at half-maximal effect
Gonadotropin-releasing hormone receptor (Homo sapiens), sequence (P30968 whole entry, looked up): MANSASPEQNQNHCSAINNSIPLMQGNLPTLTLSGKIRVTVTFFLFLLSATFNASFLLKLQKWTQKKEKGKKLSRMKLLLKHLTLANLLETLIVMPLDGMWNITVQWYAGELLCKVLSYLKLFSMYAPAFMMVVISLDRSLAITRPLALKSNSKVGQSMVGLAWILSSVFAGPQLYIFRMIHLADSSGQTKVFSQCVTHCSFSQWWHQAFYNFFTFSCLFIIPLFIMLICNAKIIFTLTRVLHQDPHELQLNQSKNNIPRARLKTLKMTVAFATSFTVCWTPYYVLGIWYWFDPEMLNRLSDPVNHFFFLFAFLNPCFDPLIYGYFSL
Method in brief: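 Agonist activity was measured as intracellular calcium flux in HEK293 cells engineered to stably express human GnRHR. After dye loading for 1 hour at 37 C, compounds in DMSO were added and fluorescence was followed for 3 minutes.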

[3] = biological target: KiSS-1 receptor (Homo sapiens) (UniProt Q969F8); assay: Human kisspeptin (KISS1R) small molecule agonists, calcium flux assay in KISS1R-HEK293 cells (AID 1920064; active = well fitted activation curve with a large enough effect in the repeat runs; also: potency is read from the fitted curve at half-maximal effect)
KiSS-1 receptor (Homo sapiens), sequence (Q969F8 whole entry, looked up): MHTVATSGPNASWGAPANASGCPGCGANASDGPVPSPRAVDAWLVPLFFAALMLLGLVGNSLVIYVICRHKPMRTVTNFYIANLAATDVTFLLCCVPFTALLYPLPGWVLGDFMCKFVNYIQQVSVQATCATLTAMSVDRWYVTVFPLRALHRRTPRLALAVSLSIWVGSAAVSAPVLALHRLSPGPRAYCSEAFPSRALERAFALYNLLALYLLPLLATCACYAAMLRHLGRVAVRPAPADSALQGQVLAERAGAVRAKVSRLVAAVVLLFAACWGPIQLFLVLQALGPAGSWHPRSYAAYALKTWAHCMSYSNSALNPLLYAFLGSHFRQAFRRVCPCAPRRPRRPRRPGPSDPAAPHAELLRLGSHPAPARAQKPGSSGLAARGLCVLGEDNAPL
Method in brief: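 Agonist activity is monitored as intracellular calcium rise in engineered HEK293 cells carrying human KISS1R. Cells are dye-loaded for 1 h at 37 C before compound addition, and fluorescence is recorded for 3 min.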

[4] = G protein-coupled receptor (GPCR) small molecule agonists, calcium flux assay: HEK293 wild type cell line counter screen (AID 1920065)
Method in brief: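 Seed cells, incubate 18 h (37 C, 5% CO2); add calcium dye, 1 h at 37 C; pin-transfer compounds, ATP control or DMSO; read fluorescence 480/540 nm each second for 3 min.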

[5] = p53 small molecule agonists, cell-based qHTS assay with human liver microsomes (AID 1963577);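 also: p53 response element beta-lactamase reporter cells with liver microsomes plus NADPH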
Method in brief: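 Steps: plate p53RE-bla cells, incubate 5 h at 37 C; add compound in DMSO; add microsomes (0.5 mg/mL final) and NADPH (0.5 mg/mL final); incubate 16 h at 37 C; add LiveBLAzer, 2 h RT; read fluorescence.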

[6] = p53 small molecule agonists, cell-based qHTS assay with human liver microsomes: qHTS cell viability counter screen (AID 1963579); also: nearly all actives have a fitted effect of over 45% in size
Method in brief: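 After the 460/530 nm beta-lactamase read, CellTiter-Glo was added to the same wells and luminescence measured after 30 min at room temperature, giving viability of p53RE-bla cells treated 16 h with compounds plus microsomes and NADPH.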

[7] = p53 small molecule agonists, cell-based qHTS assay with rat liver microsomes: qHTS cell viability counter screen (AID 1963580); also: nearly all actives have a fitted effect of over 45% in size
Method in brief: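 Counter screen for cytotoxicity under metabolic activation: rat liver microsomes and NADPH, 0.5 mg/mL final each, added with compounds to p53RE-bla HCT-116 cells; 16 h at 37 C, then ATP luminescence read.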

[8] = p53 small molecule agonists, cell-based qHTS assay: qHTS cell viability counter screen (AID 1963581); also: nearly all actives have a fitted effect of over 45% in size
Method in brief: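 Viability was counter-screened in parallel with the p53 agonist reporter by measuring intracellular ATP luminescence in the same HCT-116 p53RE-bla wells after 16 h compound treatment at 37 C.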

[9] = p53 small molecule agonists, cell-based qHTS assay (AID 1963582; active = well fitted activation curve with a large enough effect in the signal ratio in the repeat runs, not every such curve was filed as active; the % refers to the signal ratio; also: potency is read from the fitted curve at half-maximal effect)
Method in brief: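 Cells carrying a p53-responsive bla reporter are treated with test compounds for 16 h at 37 C; beta-lactamase activity is then detected with LiveBLAzer B/G FRET substrate after 2 h at room temperature.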

[10] = biological target: 5-hydroxytryptamine receptor 2A (Homo sapiens) (UniProt P28223); assay: 5-hydroxytryptamine receptor 2A (HTR2A) small molecule antagonists, cell-based qHTS assay (AID 1963586); also: nearly all actives have a fitted effect of over 45% in size; also: potency is read from the fitted curve at half-maximal effect
5-hydroxytryptamine receptor 2A (Homo sapiens), sequence (P28223 whole entry, looked up): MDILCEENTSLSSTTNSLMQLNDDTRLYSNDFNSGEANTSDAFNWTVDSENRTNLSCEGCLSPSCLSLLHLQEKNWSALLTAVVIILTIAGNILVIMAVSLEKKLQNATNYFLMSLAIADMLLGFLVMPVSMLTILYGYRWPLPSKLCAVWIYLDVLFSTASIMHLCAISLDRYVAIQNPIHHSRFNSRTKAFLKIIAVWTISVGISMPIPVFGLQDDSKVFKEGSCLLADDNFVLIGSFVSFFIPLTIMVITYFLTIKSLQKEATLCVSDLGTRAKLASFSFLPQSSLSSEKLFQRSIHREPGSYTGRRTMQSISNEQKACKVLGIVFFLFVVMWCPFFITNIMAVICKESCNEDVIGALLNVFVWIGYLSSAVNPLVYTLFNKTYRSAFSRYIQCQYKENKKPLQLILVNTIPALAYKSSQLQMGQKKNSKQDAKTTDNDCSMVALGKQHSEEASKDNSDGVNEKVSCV
Method in brief: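 CHO cells stably expressing human HTR2A were plated for 18 h at 37 C, then loaded with calcium dye for 1 h. Compounds were preincubated 5 min at room temperature before DOI (4 nM solution) was added. Kinetic fluorescence was read for 3 min.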

[11] = biological target: 5-hydroxytryptamine receptor 2A (Homo sapiens) (UniProt P28223); assay: 5-hydroxytryptamine receptor 2A (HTR2A) small molecule agonists, cell-based qHTS assay (AID 1963587); also: nearly all actives have a fitted effect of over 30% in size; also: potency is read from the fitted curve at half-maximal effect
Method in brief: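 HTR2A-CHO cells, plated 18 h at 37 C/5% CO2, dye-loaded 1 h at 37 C; compounds in DMSO added by pin tool (agonist mode). Intracellular calcium flux read as kinetic fluorescence on FDSS over 2 min at 1 s intervals.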

[12] = biological target: Muscarinic acetylcholine receptor M1 (Homo sapiens) (UniProt P11229); assay: Cholinergic receptor muscarinic 1 (CHRM1) small molecule antagonists, cell-based qHTS assay (AID 1963588); also: nearly all actives have a fitted effect of over 40% in size
Muscarinic acetylcholine receptor M1 (Homo sapiens), sequence (P11229 whole entry, looked up): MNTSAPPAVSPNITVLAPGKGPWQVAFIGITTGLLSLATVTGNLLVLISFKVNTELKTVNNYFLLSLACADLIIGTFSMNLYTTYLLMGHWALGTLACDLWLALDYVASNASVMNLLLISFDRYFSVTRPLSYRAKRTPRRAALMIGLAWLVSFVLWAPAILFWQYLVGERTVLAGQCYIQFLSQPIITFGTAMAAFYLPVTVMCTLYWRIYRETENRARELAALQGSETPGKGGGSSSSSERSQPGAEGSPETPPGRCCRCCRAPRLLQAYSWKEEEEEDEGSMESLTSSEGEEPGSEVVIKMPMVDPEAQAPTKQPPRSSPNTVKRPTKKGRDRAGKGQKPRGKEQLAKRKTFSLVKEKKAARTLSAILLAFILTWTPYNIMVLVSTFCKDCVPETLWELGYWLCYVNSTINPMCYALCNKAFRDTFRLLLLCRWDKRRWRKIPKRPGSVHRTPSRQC
Method in brief: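 Compounds were tested at 15 concentrations in three independent runs. Dye-loaded CHRM1-CHO cells were exposed 5 min at room temperature before stimulation by acetylcholine added at 50nM. Intracellular calcium was read kinetically on FDSS for 3 min.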

[13] = biological target: Muscarinic acetylcholine receptor M1 (Homo sapiens) (UniProt P11229); assay: Cholinergic receptor muscarinic 1 (CHRM1) small molecule agonists, cell-based qHTS assay (AID 1963589); also: nearly all actives have a fitted effect of over 35% in size; also: potency is read from the fitted curve at half-maximal effect
Method in brief: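 Cells were plated and incubated 18 h at 37 C/5% CO2, loaded with calcium dye for 1 h at 37 C, then treated with compounds in DMSO. Fluorescence was recorded kinetically at 1 sec intervals.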

[14] = cAMP Responsive Elements (CRE) small molecule agonists, cell-based qHTS assay (AID 1963590)
Method in brief: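 Cells carrying a CRE-driven beta-lactamase reporter (HEK 293T) are seeded, incubated overnight (18 h), and treated with test compounds for 3 h at 37 C; reporter activity is then detected with a FRET substrate after 2 h at room temperature.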

[15] = cAMP Responsive Elements (CRE) small molecule antagonists, cell-based qHTS assay (AID 1963591; active = well fitted inhibition curve with a large enough effect in the signal ratio in the repeat runs, not every such curve was filed as active; the % refers to the signal ratio)
Method in brief: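 Cells (CRE-bla HEK 293T, DMEM with 10% dialyzed FBS and 25 mM HEPES) are seeded and incubated 18 h. Compounds are added with NKH477 agonist at 0.25 uM final for 3 h, then FRET substrate for 2 h.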

[16] = biological target: Beta-2 adrenergic receptor (Homo sapiens) (UniProt P07550); assay: Adrenergic beta2 receptor (ADRB2) small molecule antagonists, cell-based qHTS assay (AID 1963592); also: nearly all actives have a fitted effect of over 50% in size; also: potency is read from the fitted curve at half-maximal effect
Beta-2 adrenergic receptor (Homo sapiens), sequence (P07550 whole entry, looked up): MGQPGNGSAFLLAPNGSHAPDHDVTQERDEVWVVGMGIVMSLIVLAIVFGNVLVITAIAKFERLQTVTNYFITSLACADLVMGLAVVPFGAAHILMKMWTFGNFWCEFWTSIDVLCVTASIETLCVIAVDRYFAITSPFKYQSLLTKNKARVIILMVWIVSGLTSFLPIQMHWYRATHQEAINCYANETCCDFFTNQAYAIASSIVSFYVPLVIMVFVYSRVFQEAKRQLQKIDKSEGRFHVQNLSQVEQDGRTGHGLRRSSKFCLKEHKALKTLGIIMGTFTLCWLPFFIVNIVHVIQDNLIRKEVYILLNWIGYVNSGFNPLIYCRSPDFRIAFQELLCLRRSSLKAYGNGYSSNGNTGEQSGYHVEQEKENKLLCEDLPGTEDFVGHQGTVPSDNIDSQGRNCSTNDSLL
Method in brief: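 Assay format: CHO-ADRB2 cells, 18-20hr seeding at 37C/5% CO2, then compound plus 1nM isoproterenol agonist mix for 0.5hr RT. Homogeneous time-resolved fluorescence cAMP detection after 1hr, expressed as 665/615 nm ratio.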

[17] = biological target: Beta-2 adrenergic receptor (Homo sapiens) (UniProt P07550); assay: Adrenergic beta2 receptor (ADRB2) small molecule agonists, cell-based qHTS assay (AID 1963593);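 also: CHO cells stably overexpressing human ADRB2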
Method in brief: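 CHO cells stably over-expressing ADRB2 were plated overnight at 37C, then dosed with compounds plus a stimulation mix containing 100uM IBMX and 25uM Ro-20-1724 for 0.5hr at room temperature. cAMP was measured by HTRF competition, 1hr.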

[18] = p53 small molecule agonists, cell-based qHTS assay with rat liver microsomes (AID 1963578)
Method in brief: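 Metabolic activation is supplied by rat liver microsomes with NADPH (each 0.5 mg/mL final). p53RE-bla cells incubate with compound 16 h at 37 C; reporter activity is measured by LiveBLAzer fluorescence.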

[19] = biological target: D(2) dopamine receptor (Homo sapiens) (UniProt P14416); assay: Dopamine D2 receptor (DRD2) small molecule antagonists, cell-based qHTS assay (AID 1963595; active = well fitted inhibition curve with a large enough effect in the signal ratio in the repeat runs, with a control signal flat; the % refers to the signal ratio; also: potency is read from the fitted curve at half-maximal effect)
D(2) dopamine receptor (Homo sapiens), sequence (P14416 whole entry, looked up): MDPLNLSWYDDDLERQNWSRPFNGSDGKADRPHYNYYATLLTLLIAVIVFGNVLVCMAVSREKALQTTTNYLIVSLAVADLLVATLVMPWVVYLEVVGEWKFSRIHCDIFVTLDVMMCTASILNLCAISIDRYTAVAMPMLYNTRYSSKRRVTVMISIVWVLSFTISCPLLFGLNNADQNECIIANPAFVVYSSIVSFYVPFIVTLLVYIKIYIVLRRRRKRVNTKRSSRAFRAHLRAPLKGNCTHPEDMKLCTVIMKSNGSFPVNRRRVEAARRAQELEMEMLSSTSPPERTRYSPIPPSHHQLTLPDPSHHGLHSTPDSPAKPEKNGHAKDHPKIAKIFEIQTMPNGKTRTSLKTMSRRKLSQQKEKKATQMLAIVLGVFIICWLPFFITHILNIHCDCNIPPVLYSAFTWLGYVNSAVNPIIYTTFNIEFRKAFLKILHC
Method in brief: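 Stable D2 receptor HEK293 line, 24 h after seeding. Compound preincubated 10 min, then quinpirole (12 nM) with forskolin analogue NKH477 (200 nM), 30 min, room temperature. Detection by time-resolved FRET of cAMP.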

[20] = biological target: D(2) dopamine receptor (Homo sapiens) (UniProt P14416); assay: Dopamine D2 receptor (DRD2) small molecule agonists, cell-based qHTS assay (AID 1963594); also: nearly all actives have a fitted effect of over 35% in size
Method in brief: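 HEK293 cells stably expressing DRD2 were cultured 24 h at 37 C, then given Ro20-1724 (0.1 mM final) and compounds for 10 min at room temperature. NKH477 (200nM) was then added for 30 min. cAMP was read by HTRF.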

Measured: Potency

CC(=O)c1cc(C(C)(C)C)cc2c1CCC2(C)C
not listed: [18] | [19] | [20]
inactive: all other assays above

CO/N=C(/C1=NOCCO1)c1ccccc1Oc1ncnc(Oc2ccccc2Cl)c1F
inactive: [1] | [2] | [3] | [4] | [18] | [6] | [7] | [11] | [13] | [16] | [19]

CC(C)C1CCC(Cc2ccc(Cl)cc2)C1(O)Cn1cncn1 (stereo unspecified)
inactive: [1] | [2] | [3] | [4] | [5] | [18] | [9] | [13] | [20]
active: [10] 37.1 µM | [16] 30.3 µM

Cc1cc(C(C)(C)c2cc(C)c(O)c(C)c2)cc(C)c1O
inactive: [1] | [3] | [4] | [5] | [18] | [12] | [17] | [20]
active: [2] 33.5 µM | [11] 23.7 µM

CN(C)C(=O)Oc1cc(OC(=O)N(C)C)cc(C(O)CNC(C)(C)C)c1 (stereo unspecified)
not listed: [5] | [10] | [11] | [12] | [13] | [18] | [20]
inactive: all other assays above

ClC1=C(Cl)[C@]2(Cl)[C@H]3[C@H]([C@H]4C=C[C@H]3C4)[C@@]1(Cl)C2(Cl)Cl
active: [1] 19.3 µM
not listed: [12] | [14] | [17] | [18]
inactive: all other assays above

CC(=O)/C=C/c1ccc2c(c1)OCO2
inactive: [2] | [3] | [4] | [5] | [6] | [7] | [8] | [10] | [11] | [12]
active: [1] 61.4 µM | [9] 41 µM

COc1cc(OC)nc(NC(=O)NS(=O)(=O)c2ncccc2OCC(F)(F)F)n1
not listed: [5] | [10]
inactive: all other assays above

O=[N+]([O-])c1c2ccccc2cc2ccccc12
inactive: [2] | [3] | [4] | [18] | [6] | [7] | [11] | [12] | [13] | [20]
active: [1] 21.4 µM

COc1cc(CC#N)cc(OC)c1OC
not listed: [8] | [10] | [17] | [18]
inactive: all other assays above

NS(=O)(=O)C(F)(F)C(F)(F)C(F)(F)C(F)(F)C(F)(F)C(F)(F)C(F)(F)C(F)(F)F
active: [1] 68.6 µM | [13] 2.2 nM
not listed: [9] | [10] | [14] | [18] | [20]
inactive: all other assays above

Nc1ccc(N=Nc2ccccc2)cc1
active: [1] 10.9 µM
inactive: [2] | [3] | [4] | [5] | [18] | [9] | [11] | [12] | [13] | [19]

CC1(C)C(C(=O)OC(C#N)c2cccc(Oc3ccccc3)c2)C1(C)C (stereo unspecified)
39.2 µM (active) and inactive: [11]
not listed: [6] | [12] | [16] | [17] | [18]
inactive: all other assays above

CN1C[C@H](CNC(=O)OCc2ccccc2)C[C@@H]2c3cccc4c3c(cn4C)C[C@H]21
active: [19] 10.6 µM
not listed: [5] | [10] | [11] | [12] | [13] | [15] | [16] | [17]
inactive: all other assays above

CSC(=O)c1c(C(F)F)nc(C(F)(F)F)c(C(=O)SC)c1CC(C)C
active: [1] 24.2 µM
not listed: [5] | [9] | [10] | [12] | [14] | [17]
inactive: all other assays above

Cc1cc(C)cc(OP(=O)(Oc2cc(C)cc(C)c2)Oc2cc(C)cc(C)c2)c1
not listed: [15] | [17] | [18]
inactive: all other assays above

NC(=O)CS(=O)C(c1ccccc1)c1ccccc1 (stereo unspecified)
not listed: [5] | [6] | [10] | [11] | [12] | [13] | [17]
inactive: all other assays above

CC[C@H]1C[C@@H]2C[C@H]3c4[nH]c5ccc(OC)cc5c4CCN(C2)[C@@H]13
active: [1] 67.4 µM | [10] 0.293 µM
not listed: [5] | [8] | [13] | [14] | [15] | [16] | [17]
inactive: all other assays above

CS/C(C)=N/OC(=O)N(C)SN(C)C(=O)O/N=C(\C)SC
active: [1] 68.6 µM | [11] 43.6 µM
not listed: [5] | [16] | [18]
inactive: all other assays above

O=S1OC[C@@H]2[C@H](CO1)[C@]1(Cl)C(Cl)=C(Cl)[C@@]2(Cl)C1(Cl)Cl (stereo partly specified)
active: [1] 24.3 µM
not listed: [6] | [9] | [10] | [14] | [15] | [17] | [19]
inactive: all other assays above

COC(N)=O
not listed: [5] | [14] | [15] | [17] | [19]
inactive: all other assays above

O=C(c1ccccc1)C(Cl)Cl
active: [1] 27.3 µM
not listed: [5] | [7] | [8] | [9] | [15] | [17]
inactive: all other assays above

CCNS(=O)(=O)C(F)(F)C(F)(F)C(F)(F)C(F)(F)C(F)(F)C(F)(F)C(F)(F)C(F)(F)F
active: [1] 58.5 µM
not listed: [5] | [9] | [18]
inactive: all other assays above

CN1C(=O)[C@@H](NC(=O)c2cc3ccccc3[nH]2)N=C(c2ccccc2)c2ccccc21
not listed: [3] | [7] | [9] | [16] | [17]
inactive: all other assays above

CCOP(=S)(OCC)SCSCC
not listed: [5] | [9] | [18] | [20]
inactive: all other assays above

O=C(N[C@@H]1N=C(c2ccccc2F)c2cccc3c2N(CC3)C1=O)c1cc2ccccc2[nH]1
active: [2] 4.25 µM | [3] 15.1 µM | [11] 13.4 µM
not listed: [4] | [6] | [9] | [10] | [19]
inactive: all other assays above

c1cc2ccc3cccc4ccc(c1)c2c34
inactive: [1] | [2] | [3] | [4] | [10] | [11] | [12]

CCCCN(CCCC)C(=S)S
active: [1] 68.6 µM
not listed: [5] | [8] | [9] | [11] | [13] | [15] | [17] | [18]
inactive: all other assays above
